Test results published in PubChem BioAssay AID463173 (ICCB-Longwood Screening Facility, Harvard Medical School, 2010).
Out of some 52,000 compounds screened, about 1,700 (3.3%) were called active. This excerpt belongs to a sample that is enriched for actives. Unmarked numbers belong to inactive results. No stated cut-off is given here; in the data, active means survival mostly below about 52% (no sharp cut-off); inactive means mostly above about 56%.

tested on: Wild type; test: growth inhibition of S. aureus wild type versus tarO mutant, primary screen, teichoic acid synthesis inhibitors, RN4220, OD600 (AID 463173); details: S. aureus RN4220 wild type/DeltatarO growth, OD600, 18 h, hits give low values, screened at 18.75 µg/mL (by protocol)

SMILES	survival
CCOC(=O)N1CCN(C(=O)c2cnn(-c3cccc(F)c3)c2-n2cccc2)CC1	81%
CCc1cccc(-n2c(C)nc3c(cnn3-c3ccc(C)c(C)c3)c2=O)c1	2% (active)
COc1cc(NC(=O)CN(c2cc(C)cc(C)c2)S(=O)(=O)c2c(C)[nH]c(=O)[nH]c2=O)cc(OC)c1	83%
COc1ccc(C2=NC(c3ccncc3)=Nc3ccc(Br)cc3N2)cc1	94%
Cc1cccc(NC(=O)c2ccc(F)c(S(=O)(=O)N3CCN(c4ccc(F)cc4)CC3)c2)c1	-3% (active)
FC(F)(F)c1ccc(-c2noc(-c3ccccc3Br)n2)cc1	89%
Cc1cc(C)c2nc(N(Cc3cccnc3)C(=O)c3ccc(S(=O)(=O)N(C)C)cc3)sc2c1	57%
Cc1ccc(C)c(N(CC(=O)Nc2ccccc2)S(C)(=O)=O)c1	99%
Cn1cc(S(=O)(=O)c2ccccc2)c(=O)c2cc(F)c(N3CCN(c4ccccc4)CC3)cc21	135%
COc1ccccc1NC(=O)c1cnn(-c2ccccc2)c1-n1cccc1	99%
COCCNC(=O)C(=O)Nc1c2c(nn1-c1ccccc1)CS(=O)(=O)C2	76%
Nc1ncc(S(=O)(=O)Nc2ccc(F)cc2F)cn1	82%
COc1cccc2cc(-c3cn4c(n3)sc3cc(F)ccc34)c(=O)oc12	75%
CCOc1ccc(CNS(=O)(=O)c2ccc3[nH]c(=O)ccc3c2)cc1	80%
COc1ccc(OCc2nc3ccccc3n2C(C)c2ccccc2)cc1 (configuration not stated)	-2% (active)
COc1ccccc1CNC(=O)CCn1cnc2ccccc2c1=O	-6% (active)
Cc1ccc2cccc(NC(=O)COc3cc(C)c(Cl)c(C)c3)c2n1	82%
CC(=O)Nc1cccc(NC(=O)c2c(-c3ccccc3)c(-c3ccccc3)nn(C)c2=O)c1	85%
COc1ccccc1N1CCN(c2nc(-c3ccc(C)cc3)nc3ccccc23)CC1	72%
CC(C)CCNC(=O)c1ccc2c(c1)N(Cc1cccc(Cl)c1)C(=O)c1ccccc1S2	70%
Cc1cccc(C)c1OCc1cc(=O)n2c3c(sc2n1)CCCC3	-1% (active)
COC(=O)c1ccccc1NC(=O)COC(=O)c1ccco1	108%
CC(=O)C1=C(c2ccc(C)cc2)N(C(C)=O)n2c(nnc2-c2ccccc2)S1	134%

SMILES	survival
COc1ccc(N2CCN(C(=O)c3cc(-c4ccc(C)c(F)c4)on3)CC2)cc1	106%
Cc1ccc(C2c3c(-c4ccccc4O)n[nH]c3C(=O)N2CCc2ccccc2)cc1 (configuration not stated)	58%
CCCCn1cnc2cc(NCc3ccc(OCC)cc3)ccc21	4% (active)
Cc1ccc(CNC(=O)CSc2c3c(nc4cc(Cl)ccc24)CCCC3)cc1	83%
Cc1ccc2nc(NN)nc(-c3ccccc3)c2c1	100%
COc1ccc(Cn2ccnc2SCC(=O)NCc2ccco2)cc1	70%
CCOc1cc(C(=O)NCc2nc(-c3cccc(C)c3)no2)cc(OCC)c1OCC	89%
CCCCc1nc2ccccc2c(C(=O)O)c1C	106%
Cc1ccc(-c2nc(-c3cccs3)c(-c3cccs3)[nH]2)cc1	76%
CCc1ccc(CNC(=O)c2sc3ncccc3c2-n2c(C)ccc2C)cc1	-3% (active)
CSc1ccc(CNC(=O)c2ccc3c(c2)N(C)C(=O)C2CCCCN32)cc1 (configuration not stated)	83%
Cc1nc(-c2ccc(C)c(S(=O)(=O)N3CCC(C(=O)Nc4ccc(Cl)cc4)CC3)c2)no1	121%
COc1ccc(CNC(=O)c2cccn2-c2nnc(N3CCCCC3)s2)c(OC)c1	-2% (active)
O=S(=O)(c1cc(Cl)ccc1Cl)N1CCCC1	78%
Fc1ccc(-c2noc3ncnc(NCC4CCN(Cc5ccc(Cl)cc5)CC4)c23)cc1	81%
CC1Oc2ccccc2N(CC(=O)NCc2ccccc2)C1=O (configuration not stated)	105%
COc1ccc(-n2ncc3c2ncn2nc(-c4ccc(Cl)cc4Cl)nc32)cc1	92%
CCc1ccccc1N1CC(c2nc3ccccc3n2Cc2cccc(C)c2)CC1=O (configuration not stated)	66%
COc1ccccc1N1CCN(c2nc3ccc(C)cc3n3nnnc23)CC1	133%
Cc1cc(C)c2nc(N(Cc3cccnc3)C(=O)CCS(=O)(=O)c3ccccc3)sc2c1	59%
COc1cccc(-c2cnc(NCc3ccccc3Cl)n2C)c1	70%
CN(C)CCN(Cc1ccco1)C(=O)c1cc2c(s1)-c1ccccc1OC2	70%
CCC(C(=O)NCc1ccccc1Cl)n1c(=O)c2cccn2c2ccccc21 (configuration not stated)	76%

SMILES	survival
Cc1ccc(OCC(=O)Nc2ccc(OCc3cc(=O)n4cccc(C)c4n3)cc2)cc1C	-6% (active)
Cc1ccccc1Cn1c(COc2ccc(Cl)cc2)nc2ccccc21	130%
CCn1cc(C(=O)Nc2cccc(Cl)c2)c2cc(OC)c(OC)cc2c1=O	76%
Cc1ccc(-c2nc3cc(C(C)C)ccc3o2)cc1NC(=O)c1cc2ccccc2o1	11% (active)
CC1(C)CC(NC(=O)NCc2ccc3c(c2)OCO3)CC(C)(CNC(=O)NCc2ccc3c(c2)OCO3)C1 (configuration not stated)	117%
Fc1ccc(-n2ncc3c(NC4CCCCCC4)ncnc32)cc1	76%
CCOc1ccc(N(C)S(=O)(=O)c2ccc3c(c2)CCCN3C(C)=O)cc1	75%
CCc1ccc(NC(=O)Cn2c(=O)n(CCCC(=O)NCc3ccccc3Cl)c(=O)c3ccccc32)cc1	136%
Cc1ccc(CNc2ncnc3c2cnn3-c2ccc(C)cc2C)cc1	73%
O=C(NCc1ccco1)c1ccc2c(c1)N(Cc1ccc(Cl)cc1)C(=O)c1ccccc1S2=O (configuration not stated)	165%
COc1cccc(-n2c(=O)c3c(C)c(C(=O)N(C)C)sc3n(Cc3ccc(F)cc3Cl)c2=O)c1	83%
COc1ccc(NC(=O)c2c(NCc3cccs3)sc3c2CCCC3)cc1	80%
Cc1ccc(C)c(CN2C(=O)c3ccccc3Sc3ccc(C(=O)NCc4ccco4)cc32)c1	-1% (active)
Cc1ccc(C(=O)COC(=O)CCC(=O)Nc2ccc(Oc3ccccc3)cc2)cc1	90%
C=CCN(CC=C)C(=S)Nc1ccc2nc(C)c(C)nc2c1	110%
CN1CCN(C(c2ccccc2Cl)c2sc3nc(-c4ccco4)nn3c2O)CC1 (configuration not stated)	129%
CCc1ccc(NC(=O)Cn2nnc(C(=O)NCc3ccc(C)cc3)c2N)cc1	69%
Cc1cc(C(=O)Nc2ccc(C(C)C)cc2)c2c(C)nn(-c3ccccc3)c2n1	80%
Cc1ccc(Nc2nc(Nc3ccc(C)c(C)c3)nc(N3CCOCC3)n2)cc1C	73%
CCCCN(CC)C(=O)CSc1nc2n[nH]c(C)c2c(=N)n1-c1cccc(C)c1	78%
CCOc1ccc(CN2CCC(C(=O)NCC3CCCO3)CC2)cc1OC (configuration not stated)	99%
COc1ccc(CNc2oc(COc3cccc(C)c3)nc2C#N)cc1	63%
O=C(CCC(=O)N1CC2CCCN2c2ccccc21)NCc1ccc(F)cc1 (configuration not stated)	-2% (active)

SMILES	survival
CCCNC(=O)c1ccc2c(c1)nc(C)n2-c1cccc(C)c1	82%
Cc1cc(S(=O)(=O)Nc2ccc(O)c(Sc3nc4ccccc4s3)c2)ccc1Cl	-2% (active)
CCCCCn1c(=O)[nH]c2cc(C(=O)NCc3ccccc3)ccc2c1=O	83%
CCCn1c2ccccc2c2cnn(CC(=O)NCCc3ccc(OCC)c(OCC)c3)c(=O)c21	76%
Cc1oc(-c2cccc(Cl)c2)nc1CN1CCC(C(=O)NCCc2ccc(Cl)cc2)CC1	88%
CCc1nnc(SCc2cccc(Cl)c2)c2cc3sccc3n12	2% (active)
CCCCC(=O)N1c2ccccc2C(C)(c2ccccc2)CC1(C)C (configuration not stated)	-2% (active)
COc1ccc(-c2nc(C)c(CCNS(=O)(=O)c3cc(Cl)ccc3Cl)s2)cc1	87%
Cc1cccc(C)c1NC(=O)c1ccc2c(c1)nnn2C1CCCC1	-6% (active)
Cc1ccc(CNC(=O)c2ccc3c(O)c(S(=O)(=O)c4ccccc4)c(=O)[nH]c3c2)cc1	83%
COc1cc(NC(=O)Cn2c(-c3ccccc3)cc(C(C)=O)c2C)cc(OC)c1	92%
CC1CCCCN1CCCNC(=O)Cn1ncc2c3ccccc3n(Cc3ccccc3F)c2c1=O (configuration not stated)	90%
Cc1ccc(Cl)cc1NC(=O)CSc1nc(C)c(C)c(C)c1C#N	86%
COC(=O)c1cc2oc3ccccc3c2n1Cc1nc(-c2cccc(C)c2)oc1C	72%
CC(C)c1ccc(NC(=O)Cc2ccc(NC(=O)N3CCCCc4ccccc43)cc2)cc1	110%
Cc1ccc(N(CC(=O)Nc2ccc(Br)c(C)c2)S(=O)(=O)c2cccs2)cc1	82%
O=C(Nc1nnc(S(=O)(=O)N2CCc3ccccc32)s1)c1cccc(Cl)c1	12% (active)
Cc1ccc(NC(=O)CCC(=O)N2Cc3ccccc3Oc3ncccc32)cc1	22%
COc1ccc(NC(=O)c2cc(C)nc3c2c(C)nn3-c2cccc(Cl)c2C)c(OC)c1	85%
CCOc1ccccc1CNC(=O)c1ccc(N2Cc3ccccc3Oc3ncccc32)s1	84%
COc1ccccc1CNC(=O)c1oc2ccc3c(c2c1C)C(=O)CC(C)(C)O3	59%
Cc1ccc(C(=O)N2CCN(c3ccccc3)CC2)cc1NC(=O)c1nsc2ccccc12	73%
COc1ccc(NC(=O)Cn2cnc3ccc(S(=O)(=O)N4CCC(C)CC4)cc3c2=O)cc1Cl	158%
